According to PubChem BioAssay AID374 (University of Pittsburgh Molecular Library Screening Center, 2006):
The campaign covered roughly 65,000 compounds. About 100 (0.15%) were called active. The full list was thinned out, with actives kept by preference. Unmarked numbers belong to inactive results.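 Rule for the calls: active = inhibition above about 50% (limit read from the data); inconclusive = inhibition over screen mean plus 3 SD, below that limit; inactive = the rest.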

These compounds were tested against Dual specificity protein phosphatase 1 (Homo sapiens) (UniProt P28562) (assay: blockers of human DUSP1 activity – biochemical, in vitro, primary screen (AID 374;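 note: 0% = DMSO max control wells and 100% = wells with enzyme stopped by NaOH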)). Details: recombinant MKP-1, OMFP hydrolysis fluorescence; stronger effect = higher value;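 compounds tested at a single concentration somewhere between 10 and 100 µM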.
Sequence of Dual specificity protein phosphatase 1 (Homo sapiens) (P28562 whole entry, looked up): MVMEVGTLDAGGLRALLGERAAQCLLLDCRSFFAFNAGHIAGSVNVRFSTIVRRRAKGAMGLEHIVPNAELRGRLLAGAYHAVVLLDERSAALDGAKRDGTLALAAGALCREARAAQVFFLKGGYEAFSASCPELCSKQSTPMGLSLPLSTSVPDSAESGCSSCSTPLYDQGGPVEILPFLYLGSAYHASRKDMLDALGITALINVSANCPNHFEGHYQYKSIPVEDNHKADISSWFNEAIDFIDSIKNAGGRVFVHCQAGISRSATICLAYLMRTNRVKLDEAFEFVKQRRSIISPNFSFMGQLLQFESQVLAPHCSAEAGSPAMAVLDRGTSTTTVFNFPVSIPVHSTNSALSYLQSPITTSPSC
In the case of `Cc1ccc(C(C(=O)NCc2ccco2)N(CC2CCCO2)C(=O)Cn2nnc3ccccc32)cc1` (stereo unspecified), the inhibition is reported as 4.86%. Work on `Cc1ccc2c(NC(=O)C3CC3)cccc2n1` yielded an inhibition of 3.59%. For `CCOC(=O)C1C(=O)OC2(CCCC2)C1C(=O)OCC` (stereo unspecified), the inhibition was 0.52%. `CCN(CC)P(=O)(C(NC(=O)OC)C(F)(F)C(F)(F)C(F)(F)C(F)F)N(CC)CC` (stereo unspecified) showed an inhibition of 32.7%. In the case of `COC(=O)c1ccc(NC(=O)CSc2nnc(-c3ccncc3)n2C)cc1`, the inhibition is reported as -30.5%. For `CCCc1nc(-c2ccccc2O)n(-c2ccccc2)n1`, the inhibition was -14.3%. `COc1cccc2cc(C(=O)N(C)C)c(=O)oc12` was tested, and the inhibition was -3.65%. `CCC1CCCCN1CCCNC(=O)Cn1nc(-c2ccccc2)ccc1=O` (stereo unspecified) was tested, and the inhibition was 0.39%. In the case of `CCO/C([O-])=N/c1c[n+](N2CCOCC2)no1`, the inhibition is reported as -14.5%. For `COC(=O)C1=C(C)NC2=C(C(=O)c3ccccc32)C1c1ccc(-c2ccc(C(=O)O)cc2)o1` (stereo unspecified), the inhibition was 56% (active). For `COc1cccc(CN2C(=O)CCC2(C)C(=O)NC2CCCCCC2)c1` (stereo unspecified), the inhibition was 10.3%. In the case of `Nn1c(SCC(=O)NC(=O)NC2CCCC2)nnc1-c1ccccc1F`, the inhibition is reported as -5.68%. Work on `COc1ccc(C(=O)N(Cc2ccc(N(C)C)cc2)C2CCS(=O)(=O)C2)cc1` (stereo unspecified) yielded an inhibition of 0.01%. In the case of `O=S1(=O)CC(NCc2ccccc2)C(Nc2ccc(Cl)cc2)C1` (stereo unspecified), the inhibition is reported as -10.7%. For `CCOc1cccc(NC(=O)C2CCCN(S(=O)(=O)c3ccc(OC)cc3)C2)c1` (stereo unspecified), the inhibition was -15.6%. Compound `COc1cccc(N2C(=O)C3CCCN3C2c2ccc(F)cc2)c1` (stereo unspecified) has an inhibition of 7.6%. `Cc1nc2sc(C(c3ccco3)N3CCC4(CC3)OCCO4)c(O)n2n1` (stereo unspecified) was tested, and the inhibition was 4.37%. For `CCn1c(Cc2ccccc2)nnc1SCc1nc2ccccc2c(=O)[nH]1`, the inhibition was 7.32%. Work on `CCOC(=O)CN1C(=O)C(O)(CC(=O)c2ccccn2)c2ccccc21` (stereo unspecified) yielded an inhibition of -1.14%. `COC(=O)c1ccc(C2C3=C(Nc4nnnn42)c2ccccc2OC3)cc1` (stereo unspecified) showed an inhibition of -1.69%. In the case of `O=C(Nc1cnccn1)c1cccnc1`, the inhibition is reported as 35.7%. `Cc1ccc2nc(NCCCNC(=O)c3cnccn3)c(C#N)cc2c1` was tested, and the inhibition was 16.8%. Compound `NC(=O)CSc1oc(-c2cccs2)nc1S(=O)(=O)c1ccccc1` has an inhibition of 6.79%. Work on `CCc1ccccc1N(CC(=O)NCCSCc1ccco1)S(C)(=O)=O` yielded an inhibition of -0.33%. `O=C(NCCN1CCOCC1)c1ccc2c(c1)ncn2C1CCCC1` gave an inhibition of -1.23%. In the case of `O=S(=O)(NCCOc1cccc2cccnc12)c1ccc(F)cc1`, the inhibition is reported as -4.61%. `O=C(c1ccco1)N1CCN(CC(=O)N(C2CCCCC2)C2CCS(=O)(=O)C2)CC1` (stereo unspecified) showed an inhibition of 8.56%. With `CNC(=O)C1CC(=O)N(Cc2ccc3c(c2)OCO3)C(=Nc2ccc(F)cc2)S1` (stereo unspecified) the inhibition was 4.87%. For `COc1ccccc1Nc1nc(N)nc(CN(C)C2CCCCC2)n1`, the inhibition was -2.91%. In the case of `Cc1nc2ccccc2cc1O`, the inhibition is reported as -1.94%. With `Cn1c(=O)c2c(nc(OCc3cccnc3)n2Cc2ccccc2)n(C)c1=O` the inhibition was -22.4%. With `CCCC(NC(=O)c1ccccc1)c1nc2ccccc2n1Cc1ccc(C(=O)OC)o1` (stereo unspecified) the inhibition was -11.6%. In the case of `CCOCCCNC(=O)c1c[nH]c2cc(C)ccc2c1=O`, the inhibition is reported as 7.4%. `O=C(Cn1nnc2ccccc2c1=O)Nc1cc(C(F)(F)F)ccc1N1CCOCC1` gave an inhibition of 36.2%. In the case of `O=C(Nc1ccccc1)N(Cc1cccnc1)Cc1ccco1`, the inhibition is reported as 19.6%. In the case of `CCOC(=O)c1cc2c(n(-c3ccc(C)cc3)c1=O)CCCC2=O`, the inhibition is reported as 3.58%. `O=S(=O)(c1cccs1)N1CCc2ccccc2C1` gave an inhibition of 1.16%. With `CC(C)COC(=O)c1ccc(NC(=O)C2C3C=CC(C3)C2C(=O)O)cc1` (stereo unspecified) the inhibition was 23.6%. `CCOC(=O)N1CCN(C(=O)c2ccc3nc4cc(Cl)ccc4c(=O)n3c2)CC1` was tested, and the inhibition was -0.24%. Work on `COc1ccc(-n2c(SCC(=O)NCc3cccs3)nnc2-c2ccoc2C)cc1` yielded an inhibition of -10%. Work on `CN(C)CCCn1c(N)c(C#N)c2nc(C#N)c(C#N)nc21` yielded an inhibition of 2.01%. With `O=C(CSc1nc2[nH]ncc2c(=O)n1-c1ccccc1)N1CCCc2ccccc21` the inhibition was 50.2% (active). `CCn1c(SCC(=O)Nc2cc(C)c(Cl)cc2OC)nnc1-c1ccco1` was tested, and the inhibition was 13%. Work on `CCOC(=O)C1CCN(C(=O)CSc2cc(=O)n(C)c3ccccc23)CC1` yielded an inhibition of 3.52%. `O=C(NC(=O)c1ccc(Cl)c(Cl)c1)OC1CCS(=O)(=O)C1` (stereo unspecified) showed an inhibition of 0.18%. `COc1ccc(CCN2CNc3c(c(=O)n(C)c(=O)n3C)C2)cc1OC` was tested, and the inhibition was -8.44%. In the case of `CC(=O)N1CCN(c2cccc(C)c2C)CC1`, the inhibition is reported as 9.16%. `Cc1ccc(C(=O)NCCNS(=O)(=O)c2ccccc2)cc1` gave an inhibition of 9.54%. With `N#Cc1nc(Cc2cccc3ccccc23)oc1NCc1ccc2c(c1)OCO2` the inhibition was -0.11%. With `OC(COc1ccccc1)Cn1cc(Br)cn1` (stereo unspecified) the inhibition was -0.2%. For `COC(=O)C(C)n1cnc2c(nnn2-c2cccc(Cl)c2)c1=O` (stereo unspecified), the inhibition was -3.96%. With `O=C(NCC(F)(F)F)Nc1nnc(C(F)(F)F)s1` the inhibition was -9.86%. In the case of `CCOC(=O)C1CCCN(C(=O)c2cncc(Br)c2)C1` (stereo unspecified), the inhibition is reported as -1.24%. Work on `O=c1cc(CO)oc(CN2CCC(Cc3ccccc3)CC2)c1O` yielded an inhibition of 8.32%. Work on `COc1ccc2c(CC(=O)Nc3nnc(C4CC4)s3)coc2c1` yielded an inhibition of 11.4%. In the case of `CCOc1ccc(OCc2ccc(C(=O)Nc3cccc(C)n3)o2)cc1`, the inhibition is reported as -1.14%. `CCOc1ccc2nc(SC(CC)C(=O)Nc3cc(C)on3)sc2c1` (stereo unspecified) showed an inhibition of 2.57%. For `O=C(Nc1cccnc1)c1noc2c1CCCCC2`, the inhibition was -9.22%. `CCC(C(=O)Nc1ncccn1)(C(F)(F)F)C(F)(F)F` showed an inhibition of -11.8%. With `CCCOc1cccc(C(=O)Nc2nnn(CCC)n2)c1` the inhibition was -1.6%. `COc1cccc(N2CCN(C3CC(=O)N(c4ccc(Cl)cc4)C3=O)CC2)c1` (stereo unspecified) showed an inhibition of 9.47%. Work on `O=C(O)CN(Cc1ccco1)S(=O)(=O)c1ccc(F)cc1` yielded an inhibition of -3.94%. Compound `COc1ccccc1C1/C(=C(/O)c2ccc(C)cc2)C(=O)C(=O)N1Cc1ccco1` (stereo unspecified) has an inhibition of 22.9%. For `CCOC(=O)C1=C(CC)Nc2ccccc2N=C1NC(=O)c1cccc(S(=O)(=O)N2CCCC2)c1`, the inhibition was 17.2%. With `CCc1ccc(NC(=O)CSc2nc3ccccc3c(=O)n2CCN2CCOCC2)cc1` the inhibition was 52.5% (active). Work on `CCS(=O)(=O)N1CCN(C(=O)c2cccs2)CC1` yielded an inhibition of 0.17%. `Cc1nn(-c2ccccc2)c2c1C(=O)NC(=O)C(C)(C)C2` was tested, and the inhibition was -21.3%. `C=CCn1c(=O)c2ccccc2n2c(SCC(=O)N3CCCc4ccccc43)nnc12` showed an inhibition of 12.1%. `CCCCOc1ccc(C(=O)NCc2ccco2)cc1` gave an inhibition of -0.67%. In the case of `CCOc1cc(-c2conc2N)cc(OCC)c1OCC`, the inhibition is reported as 0.9%. `CCc1nc(C)cn1S(=O)(=O)c1cc(OC)c(C)cc1C` was tested, and the inhibition was -31.2%. Compound `Cc1oc2nc(SCC(=O)NCc3cccnc3)nc(N)c2c1C` has an inhibition of 32.5%. Compound `Cc1ccc(-c2noc(CSc3nnnn3-c3ccccc3)n2)cc1` has an inhibition of 0.15%. `CC(CCc1ccccc1)NC(=O)c1ccc(Br)o1` (stereo unspecified) gave an inhibition of 9.59%. For `Cn1cc(S(=O)(=O)N2CCC(Cc3ccccc3)CC2)c(=O)n(C)c1=O`, the inhibition was 13.6%. For `CSC1=N/C(=C\C=C\c2cccs2)C(=O)S1`, the inhibition was -1.19%. With `COCCCNC(=O)CSc1nc2ccc(N3CCOCC3)cc2c(=O)n1CCc1ccccc1` the inhibition was 25.1%. For `O=C(Nc1c(Cl)cccc1Cl)C1CCC1`, the inhibition was -12.7%. Work on `CCN1C(=O)CS/C1=N\c1nccs1` yielded an inhibition of 2.24%. In the case of `CC(C)(C)n1c(=O)[nH]c2c(c1=O)CCC2`, the inhibition is reported as 21.8%. For `O=C1c2cccnc2C(Nc2ccc(S(=O)(=O)N3CCCCCC3)cc2)N1Cc1ccccc1` (stereo unspecified), the inhibition was 51.4% (active). `COCCOC(=O)C1=C(C)NC(=O)NC1c1ccc(Cl)cc1` (stereo unspecified) gave an inhibition of 5.89%. Work on `O=c1c2ccccc2nc(CSc2nnnn2-c2ccccc2)n1-c1ccccc1` yielded an inhibition of 11.8%. `COc1ccccc1N1CCN(C(=O)CSc2nnc(-c3ccoc3C)o2)CC1` was tested, and the inhibition was 2.49%. Compound `CCCCn1c(SCC(=O)NCC2CCCO2)nc2ccc(N3CCOCC3)cc2c1=O` (stereo unspecified) has an inhibition of 20.6%. For `Cc1cccc(N2C(=O)SC(N(CC(=O)O)c3cccc(C)c3)C2=O)c1` (stereo unspecified), the inhibition was 11.8%. `O=C(Cn1nc(Cc2cccnc2)c2ccccc2c1=O)NCC1CCCO1` (stereo unspecified) gave an inhibition of -5.72%. In the case of `CCCCOC(=O)c1[nH]c(C)c(C(=O)OC)c1C`, the inhibition is reported as -26.1%. For `CC(=O)Nc1cc2ccc(OC(C)=O)cc2oc1=O`, the inhibition was 1.98%. `CC(=O)Nc1ccc(S(=O)(=O)Nc2nc3n(n2)C(c2ccccc2)CC(=O)N3)cc1` (stereo unspecified) was tested, and the inhibition was -6%. `CCOc1ccccc1C1CC(c2ccccc2)Nc2nc(N)nn21` (stereo unspecified) showed an inhibition of 5.12%. `CCOC(=O)Cn1c(=O)oc2cc(S(=O)(=O)NCC3CCCO3)ccc21` (stereo unspecified) gave an inhibition of -10.8%. `Cn1c(SCC(=O)Nc2cccc(O)c2)nnc1-c1ccc(S(=O)(=O)N2CCOCC2)cc1` showed an inhibition of -24.3%. In the case of `Cc1cc(C(=O)OCC(=O)NCc2ccco2)c(C)n1-c1ccccc1`, the inhibition is reported as 8.87%. `O=C(Nc1ccc(S(=O)(=O)N2CCCCC2)cc1)c1cnccn1` gave an inhibition of -0.35%. `Cc1cc(C)c(NC(=O)CS(=O)CC(=O)Nc2cccnc2)c(C)c1` (stereo unspecified) was tested, and the inhibition was -12.3%.
